From PubChem BioAssay AID1159580 (chemical genetic matrix, 2015)
Screen size: about 5,500 compounds; about 2,000 (36%) were called active. Roughly 18% stayed inconclusive and do not appear here. No stated cut-off is given here; in the data, active means normalized growth mostly below about 0.91 (no sharp cut-off); inconclusive means no clear call, values can overlap the other calls; inactive means mostly above about 0.92. The list shows a part of the results.

Assay: chemical genetic growth profiling, strain panel (AID 1159580);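 further: tested at 20 µM; growth read once vehicle control cultures reached saturation at 30 °C; 1 = growth at the plate median or of vehicle wells; lower values mean less growth of the strain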
Settings: growth OD

Measured: normalized growth

O=c1[nH]c(=O)n(C2C[C@H](O)[C@@H](CO)O2)cc1C(F)(F)F (stereo partly specified)
inactive: S. cerevisiae deletion strains, locus YKL009W, strain mrt4, active compounds read low 0.981 | S. cerevisiae deletion strains, locus YKL068W, active compounds read low 0.978 | S. cerevisiae deletion strains, locus YKL085W, strain MDH1 (second series), active compounds read low 0.974 | S. cerevisiae deletion strains, locus YKL085W, strain MDH1, active compounds read low 0.974 | S. cerevisiae deletion strains, locus YKL160W, strain elf1, active compounds read low 0.954 | S. cerevisiae deletion strains, locus YKL190W, strain CNB1, active compounds read low 0.996 | S. cerevisiae deletion strains, locus YKR001C, strain vps1, active compounds read low 0.982 | S. cerevisiae deletion strains, locus YKR026C, strain gcn3, active compounds read low 0.973 | S. cerevisiae deletion strains, locus YKR091W, strain srl3, active compounds read low 0.96 | S. cerevisiae deletion strains, locus YLL001W, strain dnm1, active compounds read low 0.994 | S. cerevisiae deletion strains, locus YLL026W, active compounds read low 0.962 | S. cerevisiae deletion strains, locus YLL041C, strain sdh2, active compounds read low 0.954 | S. cerevisiae deletion strains, locus YLR027C, strain aat2, active compounds read low 0.965 | S. cerevisiae deletion strains, locus YLR039C, strain RIC1, active compounds read low 0.934 | S. cerevisiae deletion strains, locus YLR058C, strain SHM2, active compounds read low 0.968 | S. cerevisiae deletion strains, locus YLR102C, strain apc9, active compounds read low 0.98 | S. cerevisiae deletion strains, locus YLR113W, strain HOG1, active compounds read low 0.996 | S. cerevisiae deletion strains, locus YLR221C, strain rsa3, active compounds read low 0.988 | S. cerevisiae deletion strains, locus YLR258W, strain gsy2, active compounds read low 0.965 | S. cerevisiae deletion strains, locus YLR262C, strain YPT6 (second series), active compounds read low 0.936 | S. cerevisiae deletion strains, locus YLR262C, strain YPT6, active compounds read low 0.955 | S. cerevisiae deletion strains, locus YLR268W, strain sec22, active compounds read low 0.962 | S. cerevisiae deletion strains, locus YLR320W, strain mms22, active compounds read low 1 | S. cerevisiae deletion strains, locus YLR330W, strain CHS5, active compounds read low 0.988 | S. cerevisiae deletion strains, locus YLR342W, strain FKS1 (second series), active compounds read low 1 | S. cerevisiae deletion strains, locus YLR342W, strain FKS1, active compounds read low 0.966 | S. cerevisiae deletion strains, locus YLR357W, strain rsc2, active compounds read low 0.981 | S. cerevisiae deletion strains, locus YLR370C, strain arc18, active compounds read low 0.947 | S. cerevisiae deletion strains, locus YLR371W, strain rom2, active compounds read low 0.97 | S. cerevisiae deletion strains, locus YLR384C, strain iki3, active compounds read low 0.952 | S. cerevisiae deletion strains, locus YLR418C, strain cdc73, active compounds read low 0.975 | S. cerevisiae deletion strains, locus YML016C, strain PPZ1, active compounds read low 0.993 | S. cerevisiae deletion strains, locus YML032C, strain rad52, active compounds read low 0.979 | S. cerevisiae deletion strains, locus YML120C, strain ndi1, active compounds read low 0.992 | S. cerevisiae deletion strains, locus YML124C, strain tub3, active compounds read low 0.972 | S. cerevisiae deletion strains, locus YMR058W, strain fet3, active compounds read low 0.952 | S. cerevisiae deletion strains, locus YMR078C, strain ctf18, active compounds read low 0.972 | S. cerevisiae deletion strains, locus YMR125W, strain sto1, active compounds read low 0.95 | S. cerevisiae deletion strains, locus YMR129W, active compounds read low 0.967 | S. cerevisiae deletion strains, locus YMR205C, strain PFK2, active compounds read low 0.983 | S. cerevisiae deletion strains, locus YMR223W, strain ubp8, active compounds read low 0.988 | S. cerevisiae deletion strains, locus YMR231W, strain pep5, active compounds read low 0.981 | S. cerevisiae deletion strains, locus YMR263W, strain SAP30, active compounds read low 1 | S. cerevisiae deletion strains, locus YMR307W, strain GAS1, active compounds read low 0.978 | S. cerevisiae deletion strains, locus YNL067W, strain RPL9B, active compounds read low 0.992 | S. cerevisiae deletion strains, locus YNL071W, strain lat1, active compounds read low 1 | S. cerevisiae deletion strains, locus YNL128W, strain TEP1, active compounds read low 0.976 | S. cerevisiae deletion strains, locus YNL153C, strain GIM3, active compounds read low 0.992 | S. cerevisiae deletion strains, locus YNL183C, strain NPR1, active compounds read low 0.966 | S. cerevisiae deletion strains, locus YNL209W, strain ssb2, active compounds read low 0.961 | S. cerevisiae deletion strains, locus YNL233W, strain BNI4, active compounds read low 0.978 | S. cerevisiae deletion strains, locus YNL248C, strain rpa49, active compounds read low 0.926 | S. cerevisiae deletion strains, locus YNL250W, strain rad50, active compounds read low 0.951 | S. cerevisiae deletion strains, locus YNL271C, strain bni1, active compounds read low 0.983 | S. cerevisiae deletion strains, locus YNL298W, strain CLA4, active compounds read low 0.971 | S. cerevisiae deletion strains, locus YNL307C, strain MCK1, active compounds read low 0.972 | S. cerevisiae deletion strains, locus YNL322C, strain KRE1 (second series), active compounds read low 0.935 | S. cerevisiae deletion strains, locus YNL322C, strain KRE1, active compounds read low 0.989 | S. cerevisiae deletion strains, locus YNR049C, strain mso1, active compounds read low 0.957 | S. cerevisiae deletion strains, locus YNR052C, strain pop2, active compounds read low 0.992 | S. cerevisiae deletion strains, locus YOL006C, strain TOP1, active compounds read low 0.969 | S. cerevisiae deletion strains, locus YOL012C, strain htz1 0.749 | S. cerevisiae deletion strains, locus YOL147C, strain pex11, active compounds read low 0.974 | S. cerevisiae deletion strains, locus YOR001W, strain rrp6, active compounds read low 0.99 | S. cerevisiae deletion strains, locus YOR061W, strain CKA2, active compounds read low 0.987 | S. cerevisiae deletion strains, locus YOR069W, strain VPS5, active compounds read low 0.983 | S. cerevisiae deletion strains, locus YOR070C, strain gyp1, active compounds read low 0.977 | S. cerevisiae deletion strains, locus YOR080W, strain dia2, active compounds read low 0.96 | S. cerevisiae deletion strains, locus YOR083W, strain WHI5, active compounds read low 0.917 | S. cerevisiae deletion strains, locus YOR106W, strain vam3, active compounds read low 0.95 | S. cerevisiae deletion strains, locus YOR136W, strain idh2, active compounds read low 0.978 | S. cerevisiae deletion strains, locus YOR144C, strain elg1, active compounds read low 0.97 | S. cerevisiae deletion strains, locus YOR184W, strain ser1, active compounds read low 0.983 | S. cerevisiae deletion strains, locus YOR231W, strain MKK1, active compounds read low 0.992 | S. cerevisiae deletion strains, locus YOR265W, strain rbl2, active compounds read low 0.971 | S. cerevisiae deletion strains, locus YOR270C, strain vph1, active compounds read low 0.948 | S. cerevisiae deletion strains, locus YOR290C, strain snf2, active compounds read low 0.949 | S. cerevisiae deletion strains, locus YOR316C, strain cot1, active compounds read low 0.983 | S. cerevisiae deletion strains, locus YPL051W, strain arl3, active compounds read low 0.981 | S. cerevisiae deletion strains, locus YPL055C, strain LGE1, active compounds read low 0.985 | S. cerevisiae deletion strains, locus YPL078C, strain atp4, active compounds read low 0.988 | S. cerevisiae deletion strains, locus YPL106C, strain sse1, active compounds read low 0.944 | S. cerevisiae deletion strains, locus YPL240C, strain hsp82, active compounds read low 0.969 | S. cerevisiae deletion strains, locus YPL241C, strain CIN2, active compounds read low 0.983 | S. cerevisiae deletion strains, locus YPL256C, strain CLN2, active compounds read low 1.04 | S. cerevisiae deletion strains, locus YPR119W, strain clb2, active compounds read low 0.987 | S. cerevisiae deletion strains, locus YPR141C, strain kar3, active compounds read low 0.959 | S. cerevisiae deletion strains, locus YPR163C, strain tif3, active compounds read low 0.972 | S. cerevisiae deletion strains, locus YPR167C, strain met16, active compounds read low 0.971 | S. cerevisiae deletion strains, strain wtn01, active compounds read low 0.985 | S. cerevisiae strains, strain wild type, active compounds read low 0.985
